KB-V1 cytotox: KB-V1 MDR subline cytotoxicity; KB-V1 MDR cells viability, CellTiter-Glo, 72 h; Potency, µM (top dose mostly 46.1 µM), most hits filed as cytotoxic; hit rate 3.4% among 400,000; AID 1347076; also: nearly all actives have a fitted effect of over 60% in size
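Potencies derive from concentration-effect curves fitted to normalized luminescence (CellTiter-Glo) of KB-V1 cells treated for 72 h at 37 degrees C in phenol-red-free DMEM containing 10% FBS.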
HT1080-NT tox: kills 2HG-producing HT-1080-NT fibrosarcoma cells; hit rate 1.6% among 360,000; AID 686970; HT-1080-NT fibrosarcoma viability, CellTiter-Glo ATP luminescence, 48 h; Potency, µM (highest dose often 46.1 µM), for inactives: at the highest dose activity, negative = less viability, actives largely listed as cytotoxic;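 also: NT is the 2HG producing partner of a matched IDH1 knockdown line; 0% = DMSO-treated cells and -100% = media-only wells without cells; nearly all actives have a fitted effect of over 55% in size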
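Luminescent CellTiter-Glo readout after 48 hours of compound exposure at 37 degrees C defined viability of HT-1080-NT cells. Activity was normalized to DMSO wells and cell-free media wells; concentration-response curves were fitted and assigned curve classes.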
HT1080 IDH1KD tx: kills HT-1080 cells with IDH1 knockdown; HT-1080 IDH1 knockdown viability, ATP luminescence, 48 h; Potency, µM (doses to about 46.1 µM), inactives show at the top dose activity, negative = toxicity, most hits filed as cytotoxic; hit rate 2% among 360,000;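 also: 0% = DMSO wells and -100% = cell-free medium wells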
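In this qHTS, HT-1080 cells depleted of IDH1 are exposed for 48 h at 37 °C to compound titrations. Toxicity is scored from CellTiter-Glo luminescence, with DMSO as full viability and medium alone as none.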
DT40 TDP1 no CPT: qHTS for Inhibitors of human tyrosyl-DNA phosphodiesterase 1 (TDP1): qHTS in cells in absence of CPT. hit rate 15% among 420,000. Potency, µM (doses to about 46.2 µM), without a hit: at the top dose activity change, negative = growth inhibition, actives largely listed as inhibitors. AID 686978, 2013. DT40 Tdp1-/- hTDP1 cells, no CPT, ATP luminescence, 48 h; also: nearly all actives have a fitted effect of over 55% in size
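DT40 Tdp1-/-;hTDP1 cells, no CPT (DMSO vehicle only), 400 cells/well; compounds pin-transferred; ≥48 hr, 37 °C; CellTiter-Glo 30 min RT dark, luminescence read.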
KB-3-1 cytotox: kills parental KB-3-1 adenocarcinoma cells. KB-3-1 viability, CellTiter-Glo ATP luminescence, 72 h. Potency, µM (doses to about 46.1 µM), usual class: cytotoxic. hit rate 1.4% among 400,000. AID 1347075; also: nearly all actives have a fitted effect of over 60% in size
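KB-3-1 parental drug-naive adenocarcinoma cells in DMEM/10% FBS, incubated 72 h at 37 C with pin-transferred compounds across a concentration series. Viability by CellTiter-Glo luminescence; concentration-response curves fitted after normalization.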
TDP1 cell CPT: growth inhibition of DT40 Tdp1-/-;hTDP1 cells with camptothecin (screen for TDP1 inhibitors). chicken DT40 Tdp1-/-;hTDP1 cells + 20 nM CPT, ATP luminescence, 48 h. Potency, µM (top dose mostly 46.2 µM), without a hit: at the highest dose activity change, negative = growth inhibition, usual class: inhibitors. hit rate 12% among 420,000. AID 686979; also: nearly all actives have a fitted effect of over 55% in size
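Chicken DT40 Tdp1-/- cells complemented with human TDP1, 400 cells/well, exposed to compounds plus 20 nM camptothecin for at least 48 h at 37 C; viability read as ATP content by CellTiter-Glo luminescence.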
* marks the source's active call; other numbers are inactive results; i = inactive; ? = inconclusive; . = no result shown; [ ] = dose if it differs, or a comment. Shown are actives, neighbours in structure and some others; about 19% of the full set was active somewhere. Calls follow the shape of the dose curve; as a rule, active = well fitted curve in the direction sought with a large enough effect; inconclusive = small, poorly fitted or top-dose-only effect, or another doubt; inactive = no such curve, though single readings can be large; an effect the other way counts as inactive or inconclusive. Unless noted, % is scaled to controls: 0 for no effect and ±100 for the full control effect; potency is read from the fitted curve at half-maximal effect.

SMILES | KB-V1 cytotox | HT1080-NT tox | HT1080 IDH1KD tx | DT40 TDP1 no CPT | KB-3-1 cytotox | TDP1 cell CPT
CN(CCC#N)c1ccc(C=C(C#N)c2ccc(Br)cc2)cc1 | 16.4µM* | -27.8% | ? | ? | i | ?
Cc1ccc(S(=O)(=O)c2nnn(CC(=O)Nc3ccccc3C)c2N)cc1 | ? | . | . | -7.1% | 16.4µM* | 15.2%
CCS(=O)(=O)CCSc1nc(-c2ccc(Br)cc2)cc(-c2ccccc2)c1C#N | i | . | . | -13.6% | i | -14.5%
COCCn1c(SCC(=O)N(C(C)C)C(C)C)nnc1-c1cc2ccccc2cc1O | ? | 2.2% | 0.4% | 20.6µM* | i | ?
Cc1[nH]c2ccccc2c1C(=O)CN(C)c1ccccc1 | i | . | . | ? | ? | -113.7%
CCOC(=O)N1CCN(C(=O)CCCn2nc(C)c3sc4ccccc4c3c2=O)CC1 | ? | 19.3% | 7.2% | 25.9µM* | i | ?
COc1ccc2c(CNC3CCCC3)c(C(=O)O)n(Cc3ccccc3C)c2c1 | i | . | . | ? | i | ?
Cc1cc(C)cc(C(O)c2ncc(-c3ccccc3C)[nH]2)c1 (centres undefined) | i | ? | ? | ? | i | ?
Cc1nn(-c2ccccc2)c(N)c1C1(O)C(=O)N(C(C)C)c2ccccc21 (centres undefined) | i | 5.1% | -3.6% | 8.2µM* | i | 6.51µM*
COC(=O)[C@@H]1CCCN1C(=O)c1c(OC)cc(=O)n2c1CCN(Cc1ccc(C)o1)CC2 | . | . | . | -13.5% | . | 4.5%
Cc1nn(C(C)C(=O)NCc2ccc(OC(C)C)cc2)c(=O)c2c1sc1ccccc12 (centres undefined) | i | . | . | ? | i | ?
CCCN1CCN(c2ncnc3sc(C(=O)Nc4c(C)cc(C)cc4C)c(C)c23)CC1 | ? | . | . | 10.3µM* | 20.6µM* | 16.4µM*
O=C(COc1ccc(F)cc1)Nc1c(C(=O)N2CCC(N3CCCCC3)CC2)oc2ccccc12 | i | 4.1% | -1.3% | 7.31µM* | ? | ?
COc1ccc(OC)c(NC(=O)Cn2cnc3sc(C)c(S(=O)(=O)N4CCN(c5ccccc5OC)CC4)c3c2=O)c1 | i | . | . | ? | i | 20.6µM*
Cc1ccc(-n2ncc3c(=O)n(CC(=O)N4CCN(c5ccccc5)CC4)cnc32)cc1 | ? | -0.3% | -4.8% | -23.3% | i | -23.8%
COc1cc(NC(=O)c2sc3nc(C)nc(N4CCOCC4)c3c2C)cc(OC)c1OC | 23.1µM* | -12.3% | -23.8% | 11.6µM* | i | 20.6µM*
Cc1ccccc1CN1C(=O)CN(S(C)(=O)=O)CC1(C)C(=O)NC(C)C (centres undefined) | i | 7.4% | 6.0% | 7.2% | i | 3.2%
Cc1cccc(C)c1OCC(=O)Nc1oc(-c2ccccc2)c(-c2ccccc2)c1C#N | 16.4µM* | ? | -20.3% | ? | ? | ?
CCC(=O)Nc1ccc(NC(=O)c2cc3ccccc3o2)cc1 | i | 10.8% | 0.1% | -18.4% | i | -6.3%
Cc1ccccc1NS(=O)(=O)c1ccc(C(=O)NNC(=O)c2ccccc2O)cc1 | i | -13.6% | ? | ? | ? | ?
COC(=O)c1ccc2c(=O)n(CCCCCC(=O)N3CCN(c4cc(Cl)ccc4C)CC3)c(=O)[nH]c2c1 | i | . | . | 5.8µM* | i | 7.31µM*
COc1ccc(S(=O)(=O)N2CCOCC2)cc1C(=O)Nc1ccc(N2CCCCCC2)cc1 | ? | -22.1% | ? | 18.4µM* | i | 18.4µM*
COCCCNC(=O)C1CCN(C(=O)c2ccc(-n3ccc4ccccc43)s2)CC1 | i | . | . | 16.4µM* | i | 18.4µM*
O=P(Cc1cc(Br)cc(Br)c1OCCO)(c1ccccc1)c1ccccc1 | ? | -10.3% | -1.6% | ? | i | ?
CCC(C)c1nc2c(c(N3CCC3=O)c1-c1ccccc1)CCCC2 (centres undefined) | i | 22.7% | 4.0% | ? | i | 18.4µM*
SMILES | KB-V1 cytotox | HT1080-NT tox | HT1080 IDH1KD tx | DT40 TDP1 no CPT | KB-3-1 cytotox | TDP1 cell CPT
CC(=O)NCCNC(=O)CCCc1nnc2n(CC(C)C)c(=O)c3sccc3n12 | . | . | . | -21.5% | . | -2.7%
COc1ccccc1NC(=O)CSc1oc(-c2ccccc2)nc1S(=O)(=O)c1ccc(C)cc1 | i | . | . | 20.6µM* | i | 18.4µM*
CC(=O)Nc1cccc(OCc2cccc([N+](=O)[O-])c2)c1 | 13µM* | 5.2% | 6.2% | -12.0% | ? | -1.3%
COc1ccccc1N1CCN(C(=O)Cc2c(C(=O)O)c(C)cn2C)CC1 | i | . | . | -8.3% | i | -1.0%
O=[N+]([O-])/C=C/c1cn(Cc2ccccc2)c2ccccc12 | ? | ? | ? | 11.6µM* | ? | 18.4µM*
CCCCc1ccc(-n2nc3ccc(NC(=O)c4cc5ccccc5o4)cc3n2)cc1 | i | . | . | 10.3µM* | i | ?
Clc1ccc(/C=N/c2c(-c3ccco3)nc3ccccn23)cc1 | i | -9.5% | -3.6%[9.24 µM] | ? | i | ?
O=S(=O)(NCCc1csc2nc(-c3ccc(Cl)cc3)nn12)c1cccs1 | . | . | . | 14.6µM* | . | 18.4µM*
CC(C)Nc1nc2nonc2nc1Nc1ccccc1 | ? | -19.3% | ? | ? | 18.4µM* | 2.3%
COc1ccc(-c2cnc3c(NC(C)=O)cc(-c4ccc(C(=O)N5CCOCC5)cc4)cn23)cc1OC | i | ? | -22.1% | 23.1µM* | i | ?
Cc1ccc(-c2nc3c4ccccc4n(CC(=O)N4CCN(c5ccc(F)cc5)CC4)c(=O)n3n2)cc1 | ? | . | . | -15.9% | i | -7.0%
Cc1ccn2c(-c3csc(NCc4ccco4)n3)c(C)nc2c1 | i | -21.9% | -26.2% | 18.4µM* | i | 14.6µM*
Cc1ccc(S(=O)(=O)NCCc2nnc3ccc(SCC(=O)Nc4ccc(F)cc4F)nn23)cc1 | i | . | . | 4.6% | i | -22.3%
O=C(CCCO)c1ccc2c(c1)OCCO2 | i | -12.5% | -15.2%[9.24 µM] | -9.2% | i | -25.7%
Oc1cnn(-c2ccccc2)c1 | i | -0.1% | -3.9% | -22.5% | i | ?
CC(OC(=O)c1cccnc1Cl)C(=O)Nc1ccc2c(c1)OCO2 (centres undefined) | i | 0.5% | 0.3% | 20.6µM* | i | ?
COc1ccccc1-c1c(-c2ccc(O)cc2O)n[nH]c1C(F)(F)F | i | -5.2% | -20.0% | 2.31µM* | i | 5.8µM*
